From PubChem BioAssay AID1159580 (chemical genetic matrix, 2015)
Hit rate of the full screen: of about 5,500 compounds, about 2,000 (36%) were called active. About 18% were inconclusive and are not listed. The list shows a part of the results. A number with no mark means an inactive call. No stated cut-off is given here; in the data, active means normalized growth mostly below about 0.91 (no sharp cut-off); inconclusive means no clear call, values can overlap the other calls; inactive means mostly above about 0.92.

Experiment: chemical genetic growth profiling, strain panel (AID 1159580);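 further: tested at 20 µM; growth read once vehicle control cultures reached saturation at 30 °C; 1 = growth at the plate median or of vehicle wells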
Conditions: S. cerevisiae deletion strains, growth OD

## C=C1CCC2C(CC2(C)C)C(=C)CC/C1=N\O (stereo not drawn)
Locus YAL013W, strain DEP1, stronger effect = lower value
  normalized growth: 1
Locus YAL021C, strain ccr4, stronger effect = lower value
  normalized growth: 1.04
Locus YAL026C, strain drs2, stronger effect = lower value
  normalized growth: 1.01
Locus YAL030W, strain snc1, stronger effect = lower value
  normalized growth: 1
Locus YBL061C, strain skt5, stronger effect = lower value
  normalized growth: 0.999
Locus YBR009C, strain hhf1, stronger effect = lower value
  normalized growth: 0.99
Locus YBR021W, strain FUR4, stronger effect = lower value
  normalized growth: 0.89
Locus YBR023C, strain chs3, stronger effect = lower value
  normalized growth: 1.01
Locus YBR171W, strain sec66, stronger effect = lower value
  normalized growth: 0.993
Locus YBR229C, strain ROT2, stronger effect = lower value
  normalized growth: 1.02
Locus YBR231C, strain swc5, stronger effect = lower value
  normalized growth: 1.01
Locus YBR279W, strain paf1, stronger effect = lower value
  normalized growth: 1.01
Locus YCL011C, strain gbp2, stronger effect = lower value
  normalized growth: 0.997
Locus YCL016C, strain dcc1, stronger effect = lower value
  normalized growth: 0.994
Locus YCL029C, strain bik1, stronger effect = lower value
  normalized growth: 0.983
Locus YCL061C, strain MRC1, stronger effect = lower value
  normalized growth: 0.992
Locus YCL069W, strain vba3, stronger effect = lower value
  normalized growth: 1.01
Locus YCR088W, strain abp1, stronger effect = lower value
  normalized growth: 1
Locus YDL005C, strain med2, stronger effect = lower value
  normalized growth: 0.994
Locus YDL035C, strain GPR1, stronger effect = lower value
  normalized growth: 0.87
Locus YDL040C, strain nat1, stronger effect = lower value
  normalized growth: 0.998
Locus YDL074C, strain BRE1, stronger effect = lower value
  normalized growth: 0.82
Locus YDL101C, strain DUN1, stronger effect = lower value
  normalized growth: 0.986
Locus YDL134C, strain PPH21, stronger effect = lower value
  normalized growth: 1.01
Locus YDL185W, strain tfp1, stronger effect = lower value
  normalized growth: 0.978
Locus YDL192W, strain arf1, stronger effect = lower value
  normalized growth: 0.884 (active)
Locus YDR001C, strain nth1, stronger effect = lower value
  normalized growth: 1
Locus YDR069C, strain doa4, stronger effect = lower value
  normalized growth: 0.995
Locus YDR101C, strain arx1, stronger effect = lower value
  normalized growth: 0.947
Locus YDR137W, strain rgp1, stronger effect = lower value
  normalized growth: 0.949
Locus YDR150W, strain NUM1, stronger effect = lower value
  normalized growth: 1.03
Locus YDR159W, strain sac3, stronger effect = lower value
  normalized growth: 0.977
Locus YDR162C, strain NBP2, stronger effect = lower value
  normalized growth: 0.735 (active)
Locus YDR195W, strain ref2
  normalized growth: 1.01
Locus YDR297W, strain sur2, stronger effect = lower value
  normalized growth: 1.01
Locus YDR318W, strain mcm21, stronger effect = lower value
  normalized growth: 0.911 (active)
Locus YDR334W, strain swr1, stronger effect = lower value
  normalized growth: 1
Locus YDR335W, strain msn5, stronger effect = lower value
  normalized growth: 1
Locus YDR388W, stronger effect = lower value
  normalized growth: 0.964
Locus YDR392W, strain spt3, stronger effect = lower value
  normalized growth: 0.839
Locus YDR502C, strain sam2, stronger effect = lower value
  normalized growth: 0.927
Locus YEL003W, strain gim4, stronger effect = lower value
  normalized growth: 1
Locus YEL037C, strain rad23, stronger effect = lower value
  normalized growth: 0.993
Locus YEL061C, strain CIN8 (second series), stronger effect = lower value
  normalized growth: 1.01
Locus YEL061C, strain CIN8, stronger effect = lower value
  normalized growth: 1.01
Locus YER015W, strain faa2, stronger effect = lower value
  normalized growth: 1.01
Locus YER016W, strain bim1, stronger effect = lower value
  normalized growth: 1
Locus YER110C, stronger effect = lower value
  normalized growth: 1.02
Locus YER111C, strain swi4, stronger effect = lower value
  normalized growth: 1
Locus YER155C, strain BEM2 (second series), stronger effect = lower value
  normalized growth: 1
Locus YER155C, strain BEM2, stronger effect = lower value
  normalized growth: 0.992
Locus YER167W, strain BCK2, stronger effect = lower value
  normalized growth: 0.915
Locus YFR010W, strain ubp6, stronger effect = lower value
  normalized growth: 1
Locus YGL078C, strain dbp3, stronger effect = lower value
  normalized growth: 0.922 (active)
Locus YGL086W, strain mad1, stronger effect = lower value
  normalized growth: 0.923 (active)
Locus YGL167C, strain pmr1, stronger effect = lower value
  normalized growth: 0.996
Locus YGL173C, strain kem1, stronger effect = lower value
  normalized growth: 1
Locus YGL227W, strain vid30, stronger effect = lower value
  normalized growth: 1
Locus YGL240W, strain doc1, stronger effect = lower value
  normalized growth: 1
Locus YGL248W, strain PDE1, stronger effect = lower value
  normalized growth: 1.02
Locus YGL253W, strain hxk2, stronger effect = lower value
  normalized growth: 1
Locus YGR078C, strain PAC10, stronger effect = lower value
  normalized growth: 0.954
Locus YGR135W, strain pre9, stronger effect = lower value
  normalized growth: 0.924
Locus YGR229C, strain SMI1, stronger effect = lower value
  normalized growth: 0.738 (active)
Locus YGR252W, strain gcn5, stronger effect = lower value
  normalized growth: 0.799
Locus YHR013C, strain ard1, stronger effect = lower value
  normalized growth: 1.04
Locus YHR027C, strain rpn1, stronger effect = lower value
  normalized growth: 0.999
Locus YHR030C, strain SLT2, stronger effect = lower value
  normalized growth: 0.983
Locus YHR079C, strain IRE1 (second series), stronger effect = lower value
  normalized growth: 0.962
Locus YHR094C, strain hxt1, stronger effect = lower value
  normalized growth: 0.998
Locus YHR129C, strain ARP1, stronger effect = lower value
  normalized growth: 0.992
Locus YHR142W, strain chs7, stronger effect = lower value
  normalized growth: 1
Locus YHR200W, strain rpn10, stronger effect = lower value
  normalized growth: 0.971
Locus YIL066C, strain RNR3, stronger effect = lower value
  normalized growth: 0.908
Locus YIL073C, strain SPO22, stronger effect = lower value
  normalized growth: 1.08
Locus YIL125W, strain kgd1, stronger effect = lower value
  normalized growth: 0.993
Locus YIR030C, strain dcg1, stronger effect = lower value
  normalized growth: 0.993
Locus YJL092W, strain hpr5, stronger effect = lower value
  normalized growth: 0.996
Locus YJL095W, strain BCK1 (second series), stronger effect = lower value
  normalized growth: 1
Locus YJL095W, strain BCK1, stronger effect = lower value
  normalized growth: 0.843
Locus YJL115W, strain asf1, stronger effect = lower value
  normalized growth: 0.998
Locus YJL129C, strain trk1, stronger effect = lower value
  normalized growth: 0.994
Locus YJL134W, strain LCB3, stronger effect = lower value
  normalized growth: 1.01
Locus YJL154C, strain vps35, stronger effect = lower value
  normalized growth: 1
Locus YJL164C, strain tpk1, stronger effect = lower value
  normalized growth: 1
Locus YJL166W, strain qcr8, stronger effect = lower value
  normalized growth: 1.01
Locus YJL168C, strain set2, stronger effect = lower value
  normalized growth: 0.998
Locus YJL187C, strain SWE1 (second series), stronger effect = lower value
  normalized growth: 0.973
